Measured potencies and affinities stand elsewhere.
Test system: Cryptococcus neoformans
Details: Concentration 32 ug.mL-1; ASSAY_TEST Inhibition of Fungal Growth; detection method Resazurin; Absorption (OD600-OD570); plate type 384well; NBS; CORNING #3640

Compound	Inhibition
COc1ccc(-n2ccn3c(-c4ccc([N+](=O)[O-])cc4)nnc3c2=O)cc1Cl	-13.11%
COc1ccc(NC(=O)Cn2c(=O)c3nnc(C)n3c3ccccc32)cc1Cl	-20.99%
Cc1ccc(NC(=O)Cn2nc3ccc(SCc4ccc(Cl)cc4)nn3c2=O)c(C)c1	-27.61%
COc1cccc(CN(c2ccc(C)c(F)c2)S(=O)(=O)c2ccc3nncn3c2)c1	-8.8%
COc1ccc(NC(=O)Cn2nc3c4c5c(sc4ncn3c2=O)CCCC5)cc1	-17.73%
COc1cc(OC)c(NC(=O)Cn2nc3c(Oc4ccccc4)nccn3c2=O)cc1Cl	-9.36%
Cc1cccc(C)c1NC(=O)CSc1nnc2c3cc(-c4ccc(F)cc4)nn3ccn12	-11.19%
COc1ccc(-c2cc3c4nn(CC(=O)Nc5cccc(C)c5)c(=O)n4ccn3n2)cc1	-17.04%
COc1ccc(NC(=O)CSc2nnc3c(=O)n(-c4ccccc4)ccn23)cc1	-4.81%
COc1ccc(NC(=O)Cn2nc3c(Oc4ccccc4)nccn3c2=O)cc1	-6.99%
COc1cccc(-n2ccn3c(SCC(=O)NCc4ccco4)nnc3c2=O)c1	-13.76%
Cc1nnc2c(S(=O)(=O)N(Cc3ccc(F)cc3)c3ccc(Cl)cc3)cccn12	-7.17%
CC(C)CCn1c(=O)c2ccc(C(=O)NC3CCCC3)cc2n2c(=O)n(CC#N)nc12	-21.13%
CC(C)CCNC(=O)Cn1nc2n(CC(C)C)c(=O)c3sccc3n2c1=O	-16.87%
O=C(Cn1nc2c(Sc3cccc(F)c3)nccn2c1=O)Nc1cccc(Br)c1	-2.48%
COc1ccccc1-n1ccn2c(SCC(=O)c3ccc(C)cc3C)nnc2c1=O	-10.37%
COc1ccc(NC(=O)c2ccc3nn(CC(=O)Nc4ccc(C)c(F)c4)c(=O)n3c2)cc1	-14.12%
Cc1cccc(Oc2nccn3c(=O)n(CC(=O)NCCCc4ccccc4)nc23)c1C	-6.84%
Cc1cccc(CSc2nnc3c(=O)n(-c4ccc(Br)cc4)ccn23)c1	-6.53%
CCC(Sc1nnc2c(=O)n(-c3cccc(OC)c3)ccn12)C(=O)Nc1ccccc1C (stereo unspecified)	-7.71%
O=C(CSc1nnc2c(=O)n(-c3ccc(Br)cc3)ccn12)c1c[nH]c2ccccc12	-16.54%
O=C(CCc1nnc2c(N3CCCCC3)nc3ccccc3n12)NCc1ccc2c(c1)OCO2	-25.55%
CCN(CCCNC(=O)CCc1nnc2ccc(-c3ccccc3)nn12)c1ccccc1	-0.38%
Cc1cc(C)c(NC(=O)Cn2nc3c4c5c(sc4ncn3c2=O)CCCC5)c(C)c1	-18.32%
CCc1nnc2c(S(=O)(=O)N(Cc3ccccc3F)c3ccc(F)cc3)cccn12	-5.43%
COc1ccc(NC(=O)c2ccc3nn(CC(=O)Nc4cccc(OC)c4)c(=O)n3c2)cc1	-9.24%
